Screening results deposited in PubChem BioAssay by several laboratories.
EP2 antag: human EP2 receptor antagonists, primary screen, TR-FRET cAMP, C6 glioma cells; AID 1422, 2008; inhibition, % at 25 µM; C6 glioma cells expressing human EP2; cells stimulated with saturating PGE2; hit rate 0.52% among 260,000;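 active = percent inhibition above 40 after rounding to a whole number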;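 also: rat C6 glioma host cells with rolipram phosphodiesterase inhibitor present; the protocol text gives 20 µM as final concentration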
Target sequence (P43116 whole entry, looked up): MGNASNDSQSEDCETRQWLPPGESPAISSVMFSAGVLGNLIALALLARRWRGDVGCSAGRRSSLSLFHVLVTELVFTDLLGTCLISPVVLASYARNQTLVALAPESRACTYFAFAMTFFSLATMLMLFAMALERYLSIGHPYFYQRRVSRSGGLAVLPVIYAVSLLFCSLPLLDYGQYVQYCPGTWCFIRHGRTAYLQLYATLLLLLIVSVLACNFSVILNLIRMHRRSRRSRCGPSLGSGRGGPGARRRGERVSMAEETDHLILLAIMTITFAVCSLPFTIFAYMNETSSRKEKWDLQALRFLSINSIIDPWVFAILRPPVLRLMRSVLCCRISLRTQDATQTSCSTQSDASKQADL
EP2 mod: EP2 receptor modulators, cAMP readout, primary screen, cell-based, HTRF cAMP, PGE2 stimulation | Prostaglandin E2 receptor EP2 subtype (Homo sapiens), P43116 | EP2-expressing cells, cAMP HTRF FRET, PGE2 co-stimulation | induction, % at 25 µM | hit rate 0.83% among 260,000;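 active = compounds whose cAMP rise, as percent of the full-agonist control response, exceeds 60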;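 also: rat C6 glioma line stably carrying human EP2 under a CMV promoter; the protocol text gives 20 µM as final concentration; 100% = response of wells given 1 µM PGE2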
Cl transport mod: KCC2 cotransporter modulators, thallium flux, primary screen, cell-based, HEK293 KCC2, FluoZin-2 fluorescence, MLSMR; Solute carrier family 12 member 5 (Homo sapiens), Q9H2X9; B-score of Tl+ flux slope (higher = more flux/activation; lower = inhibition) at 10 µM; hit rate 2.2% among 190,000; KCC2 cells, thallium flux FluoZin-2 fluorescence;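 active = thallium flux slope and its plate-corrected score both differing from the plate sample mean at a set confidence after two filtering rounds, in either direction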;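 also: slope of fluorescence scaled to starting intensity during 10 to 20 s after thallium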
S1P3 antagonist: S1P3 receptor antagonists, primary screen, cell-based; Sphingosine 1-phosphate receptor 3 (Homo sapiens), Q99500; hit rate 0.27% among 170,000; AID 485, 2006; CHO S1P3 NFAT-BLA reporter, FRET fluorescence, antagonist mode; inhibition, % at 4.98 µM;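 active = inhibition above the plate cutoff, the mean inhibition of test wells on that plate plus 3 SD, cut at about 28% in these data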;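 also: cells challenged with S1P at its EC80 of 0.8 µM; blue over green emission ratio from cleaved BLA substrate after 4 h stimulation; 0% = S1P-stimulated wells and 100% = unstimulated DMSO-only wells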
Target sequence (Q99500 whole entry, looked up): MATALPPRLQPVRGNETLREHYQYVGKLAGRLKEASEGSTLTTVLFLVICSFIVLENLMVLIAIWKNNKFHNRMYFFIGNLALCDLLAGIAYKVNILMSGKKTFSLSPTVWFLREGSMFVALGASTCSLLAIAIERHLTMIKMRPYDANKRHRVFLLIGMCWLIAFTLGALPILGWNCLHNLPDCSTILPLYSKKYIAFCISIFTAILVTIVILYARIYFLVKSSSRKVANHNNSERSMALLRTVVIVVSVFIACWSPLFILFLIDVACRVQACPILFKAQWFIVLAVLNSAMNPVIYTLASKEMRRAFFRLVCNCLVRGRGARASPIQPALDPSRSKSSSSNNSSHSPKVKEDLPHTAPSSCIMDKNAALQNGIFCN
KCC2 sec1: KCC2 modulators in sodium-free buffer, confirmation, cell-based, HEK293 KCC2, thallium flux, secondary assay; shares compounds with Cl transport mod; AID 1713, 2009; hit rate 15% among 3,700; normalised thallium flux (F/F0 slope) at 10 µM; FluoZin2 fluorescence; active compounds read high;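 active = thallium flux slope above the same plate's solvent-only control mean plus 3 SD; inconclusive = the two replicate wells disagree; inactive = no significant difference from solvent-only control wells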
KCC2 bumet counter: thallium flux persisting under bumetanide in KCC2 cells, confirmation, counter-screen for KCC2 modulator project, cell-based, HEK293 KCC2, FluoZin2, secondary assay 3. shares compounds with Cl transport mod. HEK293-KCC2 + bumetanide/ouabain; active compounds read high. normalized thallium flux at 10 µM. hit rate 49% among 3,700;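 active = thallium entry rate above the same plate's blocked-transporter control wells by more than 3 SD; inconclusive = the two repeat wells disagree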;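 also: raw slope of fluorescence over initial fluorescence between 10 and 20 s after thallium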
KCC2 sec2: KCC2 modulators without ouabain present, confirmation, cell-based, HEK293 KCC2, thallium flux, FluoZin2, secondary assay 2; shares compounds with Cl transport mod; thallium flux FluoZin2 fluorescence; actives lie on both sides; F/F0 rise rate, 10–20 s post-thallium; normalized thallium flux at 10 µM; hit rate 23% among 3,700;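 active = thallium flux slope more than 3 SD above or below the plate's solvent-only control mean, mostly below; inconclusive = the two repeat wells disagreed; inactive = no significant shift from solvent-only controls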;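 also: raw slope with 0.1% DMSO as baseline and bumetanide as block control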
HEK293 Tl flux: thallium flux modulation in parental HEK cells, confirmation, counter-screen for KCC2 modulator project, cell-based, counterscreen 1 | HEK293 parental cells, thallium flux FluoZin2, ouabain; baseline-ratio fluorescence slope, 10–20 s after thallium | thallium flux rate (normalised fluorescence) at 10 µM | shares compounds with Cl transport mod | hit rate 46% among 3,700;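 active = thallium flux rate significantly above the same plate's solvent-only control wells, beyond their mean plus 3 SD; inconclusive = the two replicate wells gave conflicting results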
KCC2 retest ouab: KCC2 inhibitors and activators, ouabain retest, confirmation, HEK-KCC2 cells; HEK293-KCC2, thallium flux FluoZin2 fluorescence; bidirectional: low = inhibitor, high = activator; shares compounds with Cl transport mod; raw Tl+ flux slope (below DMSO = inhibition, above = activation) at 10 µM; hit rate 48% among 3,700;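 active = thallium flux slope beyond 3 SD from same-plate DMSO control mean in most replicates, usually higher, sometimes lower; inconclusive = repeat tests gave conflicting results; inactive = no significant difference from controls in most replicates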;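 also: slope of initial-normalized fluorescence between seconds 10 and 20 after thallium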
HEK counter2: native HEK Tl+ uptake effects, second counter-screen – HEK cells, counterscreen 2, counter-screen for KCC2 modulator project, confirmation | shares compounds with Cl transport mod | HEK293 parental, thallium flux FluoZin-2 fluorescence slope | thallium flux slope at 10 µM | hit rate 33% among 3,700 | AID 1718, 2009;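 active = thallium flux slope above the same plate's solvent-control mean plus 3 SD in both duplicate wells; inconclusive = duplicate wells that disagreed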;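 also: run without ouabain in cells lacking the KCC2 cotransporter; slope of fluorescence scaled to its starting value between 10 and 20 s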
* hit, by the source's call; ? = inconclusive; / = not tested or not shown. Most compounds without a hit are left out; they make up all but 3.1% or so of the library.

SMILES | EP2 antag | EP2 mod | Cl transport mod | S1P3 antagonist | KCC2 sec1 | KCC2 bumet counter | KCC2 sec2 | HEK293 Tl flux | KCC2 retest ouab | HEK counter2
Cc1ccc(-n2c(COc3cccc(C)c3)n[nH]c2=S)cc1 | 5.7 | 47.9 | 5.62* | -15.7 | 0.00759 | 0.0645* | 0.0339 | 0.0164* | 0.0364* | 0.021*
Nc1cc(-c2cccs2)nn(CC(=O)NCc2ccc(F)cc2)c1=O | 5.8 | -31.8 | / | / | / | / | / | / | / | /
O=C(NC(=S)Nn1cnc2c(cnn2-c2ccccc2)c1=O)c1ccc(Cl)cc1 | 4.2 | 7.8 | -1.64 | -22.8 | / | / | / | / | / | /
CC(=O)N1N=C2c3ccccc3CCC2C1c1ccc(F)cc1 (configuration not stated) | 19.2 | -6.5 | -3.58* | -0.9 | 0.00754 | 0.00527 | 0.034 | ? | 0.0162* | 0.0104
O=C(N/N=C/c1ccc[nH]1)c1sc2ccccc2c1Cl | 13.3 | -29.3 | 9.75* | / | 0.0138* | 0.0938* | 0.029 | 0.0238* | 0.0502* | 0.0111*
CC1Cc2ccccc2N1C(=O)CSc1nnc(CNc2ccccc2)o1 (configuration not stated) | 8.8 | -7.7 | / | 5.3 | 0.00686 | 0.00464 | 0.0226* | 0.00768 | 0.013* | 0.0101
Cc1noc(C)c1CN1C(=O)NC2(CCc3ccccc3C2)C1=O (configuration not stated) | 9.4 | 23.4 | 0.119 | -37.4 | 0.00971 | 0.00685 | 0.0336 | 0.00737 | 0.0217 | 0.01
CC(NS(=O)(=O)c1ccc2c(c1)NC(=O)CO2)C(=O)N1CCCCC1 (configuration not stated) | 6.1 | -21.4 | / | / | / | / | / | / | / | /
O=C(Nc1ccc(OC(F)(F)F)cc1)Nc1cccnc1 | 10.6 | -15.1 | -0.03 | 4.5 | / | / | / | / | / | /
O=C(Nc1cccc(-n2cnnc2)c1)C1CC(c2ccc(Cl)cc2)=NO1 (configuration not stated) | 7.0 | -56.7 | / | / | / | / | / | / | / | /
CCCn1c(=O)c2ccccc2n2c(SCCOc3ccccc3)nnc12 | -1.6 | 41.2 | -4.9* | -20.1 | 0.00576 | 0.00277* | ? | 0.0047* | ? | 0.00772*
OCC1N=C(c2ccccn2)OC1c1ccccc1 (configuration not stated) | 7.7 | 20.4 | -5.84* | -10.2 | 0.00722 | 0.00703 | 0.0299 | 0.00719 | 0.0204 | 0.0105*
Cn1c(COc2ccccc2)nnc1SCC(=O)NNC(=O)C1CCCCC1 | 2.6 | 21.6 | 0.755 | -3.1 | / | / | / | / | / | /
O/N=C\c1cccn1-c1ccc(Br)cc1 | 16.9 | 31.8 | / | / | 0.00835 | 0.006 | 0.0304 | 0.00592 | 0.0189 | 0.00966
Cc1ccc(/C=N/Nc2cccc3cccnc23)c(O)c1 | 3.5 | 15.0 | -0.0222 | / | / | / | / | / | / | /
CCOc1ccc(Nc2nc(Cc3nnc(SCC(=O)O)o3)cs2)cc1 | 6.9 | -4.2 | / | 10.0 | 0.00497 | 0.00498 | 0.0271 | 0.00769 | 0.015* | 0.0106
CCCc1ncc(CN2CCC(NC(C)=O)(c3ccc(F)cc3)CC2)cn1 | 2.1 | -10.9 | / | / | / | / | / | / | / | /
Cc1cccc(C(=O)NC(=S)NNC(=O)Cc2ccccc2)c1 | 10.6 | -17.4 | 14.2* | -1.5 | 0.0185* | 0.0484* | 0.0369 | 0.0247* | 0.041* | 0.0146*
Cc1ccc(NC(=S)NNc2ncc(C(F)(F)F)cc2Cl)cc1 | 5.9 | 4.8 | 16.7* | -6.0 | ? | 0.0783* | 0.0314 | 0.0126* | 0.0418* | 0.0118*
COc1ccccc1NC(=O)c1ccccc1-c1nc(-c2ccccc2OC)no1 | 8.3 | 16.6 | 4.04* | -5.9 | 0.00808 | 0.00524 | 0.0323 | 0.00348 | 0.0193 | 0.0112
O=C(CSc1nnc(CNc2ccccc2)o1)N1CCCc2ccccc21 | / | -21.0 | -4.92* | 6.4 | 0.0159 | 0.00456 | 0.024* | 0.0073 | 0.0139 | 0.00958
CN1CCC(OC(c2ccccc2)c2ccccc2)CC1 | 12.7 | 20.7 | 4.67* | -4.7 | 0.0099 | 0.00693 | 0.03 | ? | 0.0218 | 0.00975
S=c1nc(Cc2ccc(Cl)cc2)[nH]c2ccccc12 | 2.9 | 19.4 | 66.6* | 5.2 | 0.0529* | 0.153* | 0.0437* | 0.0985* | 0.0848* | 0.0435*
Cc1ccc(CN(C)C(=O)c2cc(COc3ccc(F)cc3Cl)on2)o1 | 7.2 | -10.2 | / | 0.4 | 0.00698 | 0.00533 | 0.0258* | 0.00721 | ? | 0.0105
Cc1ccc2cc(CN(CCO)S(=O)(=O)c3ccc(F)cc3)c(=O)[nH]c2c1 | 14.8 | -42.5 | / | / | / | / | / | / | / | /
SMILES | EP2 antag | EP2 mod | Cl transport mod | S1P3 antagonist | KCC2 sec1 | KCC2 bumet counter | KCC2 sec2 | HEK293 Tl flux | KCC2 retest ouab | HEK counter2
Nn1c(COc2ccc(Cl)cc2)n[nH]c1=S | 2.4 | 13.6 | -3.34* | -8.9 | 0.00966 | 0.00719 | ? | 0.00759 | 0.0347* | 0.00986
Fc1ccc(NC(=S)Nc2cc(Cl)ccc2Cl)cc1 | 7.8 | -63.3 | 3.53* | -1.1 | 0.00799 | 0.0155* | ? | 0.0183* | 0.0263* | 0.0146*
CCOC(=O)c1sc(-c2ccc(Cl)cc2Cl)nc1O | 17.3 | 13.1 | 9.2* | 4.5 | 0.00704 | 0.0199* | 0.0284 | 0.017* | 0.0262* | 0.0134*
CC(C)(C)C(=O)NC(Cc1c[nH]c2ccccc12)C(=O)O (configuration not stated) | 8.0 | -30.2 | / | / | / | / | / | / | / | /
O=C(Nc1ccccc1)N1CCCc2ccccc21 | 9.4 | 30.6 | 1.25 | / | / | / | / | / | / | /
S=c1[nH]c(-c2ccccc2)cn1/N=C/c1cccs1 | 13.8 | -10.5 | 17.6* | -2.5 | 0.0227* | 0.0365* | 0.0328 | 0.0164* | 0.0288* | 0.0161*
COc1ccc2cc(CN(CCCO)C(=O)Nc3ccccc3)c(=O)[nH]c2c1 | 18.3 | -9.9 | / | / | / | / | / | / | / | /
COc1cc(/C=C(/C#N)C(=O)Nc2ccccc2)ccc1OCc1ccc(C(=O)O)cc1 | 28.3 | -66.2 | -3.05 | 6.8 | / | / | / | / | / | /
